HEK293 tox: Cytotoxic Profiling in HEK 293 Cell Line of Diverse Libraries Using Quantitative High-Throughput Screening | actives 6.6% (n = 94,000) | AID 1345083, 2018 | HEK 293 viability, ATP luminescence (CellTiter-Glo), 48-72 h | Potency, µM (series often up to 115 µM), inactives show top-dose activity change, negative = cytotoxicity, actives largely listed as inhibitors; note: nearly all actives have a fitted effect of over 60% in size
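Luminescence from cellular ATP, measured with CellTiter-Glo, indicates HEK 293 viability. Cells plated at 250 cells/well are treated with compound for 48 or 72 hr at 37 degree Celsius before reagent addition.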
GPT2 inh: Primary qHTS assay for inhibitors of Glutamate pyruvate transaminase 2 (GPT2); AID 1671188, 2021; Recombinant GPT2, coupled pyruvate oxidase/HRP Amplex Red fluorescence; Potency, µM (series often up to 57.7 µM), for inactives: at the highest dose activity change, negative = inhibition, hits mostly inhibitors; Alanine aminotransferase 2 (Homo sapiens), Q8TD30; actives 0.25% (n = 100,000); note: nearly all actives have a fitted effect of over 60% in size
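Fluorescence read-out: pyruvate from GPT2 turnover coupled to pyruvate oxidase, HRP and Amplex Red (0.2mM ThPP, 0.2U/mL PO and HRP, 50uM Amplex final). Substrates 250uM a-KG, 2mM L-alanine; enzyme 10ng/uL; 30 min RT.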
hNpr1 antagonist: Natriuretic polypeptide receptor (hNpr1) antagonism - Primary qHTS; HEK293 hNpr1 GloSensor cGMP, ANP-stimulated luminescence; Potency, µM (doses to about 46.3 µM), for inactives: at the top dose activity change, negative = inhibition, usual class: inhibitors; actives 1.6% (n = 76,000); calls by dose curve; note: nearly all actives have a fitted effect of over 60% in size
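Compound pre-incubated 30 min at room temperature on GloSensor-loaded HEK293 cells stably carrying hNpr1 and the pGS-40F cGMP biosensor. Stimulation uses hNppA at 0.1 nM final; luminescence is taken at baseline and 20 min post-agonist.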
FLuc inh: Firefly luciferase inhibition profiling of diverse chemical library using quantitative high-throughput screening; Potency, µM (top dose mostly 115 µM), most hits filed as inhibitors; AID 1347043, 2019; actives 2.5% (n = 76,000); purified P. pyralis luciferase, luminescence, biochemical; note: nearly all actives have a fitted effect of over 65% in size
Target sequence (P08659 whole entry, looked up): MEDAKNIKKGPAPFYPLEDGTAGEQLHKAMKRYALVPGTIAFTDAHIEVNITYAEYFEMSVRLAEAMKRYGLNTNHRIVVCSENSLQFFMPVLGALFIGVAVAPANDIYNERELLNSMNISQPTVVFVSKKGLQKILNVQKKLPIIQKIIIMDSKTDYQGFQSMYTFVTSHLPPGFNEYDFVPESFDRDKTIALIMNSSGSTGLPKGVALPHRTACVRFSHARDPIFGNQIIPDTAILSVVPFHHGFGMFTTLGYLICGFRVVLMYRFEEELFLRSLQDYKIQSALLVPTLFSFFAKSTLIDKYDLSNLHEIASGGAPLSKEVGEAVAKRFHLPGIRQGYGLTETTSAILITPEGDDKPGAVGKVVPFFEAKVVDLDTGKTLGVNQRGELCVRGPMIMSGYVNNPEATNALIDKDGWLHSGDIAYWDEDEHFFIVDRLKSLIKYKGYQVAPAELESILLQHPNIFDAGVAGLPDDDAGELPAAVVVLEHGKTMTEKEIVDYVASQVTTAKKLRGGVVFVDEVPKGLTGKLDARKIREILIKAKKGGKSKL
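Biochemical qHTS: compound (6-point titration) added to 10uM D-luciferin plus 10uM ATP in Tris acetate pH 7.5 buffer with Mg, Tween-20 and BSA, then purified enzyme at 10nM; light output imaged.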
3T3 cytotox: Cytotoxic Profiling in NIH 3T3 Cell Line of Diverse Libraries Using Quantitative High-Throughput Screening; NIH 3T3 viability, CellTiter-Glo ATP luminescence, 48-72 h; Potency, µM (titrated, usually from 96.7 µM), for the others: at the highest dose activity change, negative = cytotoxicity, hits mostly inhibitors; actives 4.3% (n = 94,000); AID 1345082, 2018; note: nearly all actives have a fitted effect of over 55% in size
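Viability of NIH 3T3 cells after 48 or 72 hr compound treatment at 37 °C was assessed by CellTiter-Glo, with luminescence imaged following a 10 min room-temperature step.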
Active calls of the source: *; i = inactive; ? = inconclusive; / = no result given; [ ] = dose if it differs, or a comment. This is a sample that favours compounds with a hit; in the whole collection about 10% have one here. Unless noted, calls come from the whole dose curve; as a rule, active = well fitted curve in the direction sought with a large enough effect; inconclusive = small, poorly fitted or top-dose-only effect, or another doubt; inactive = no such curve, though single readings can be large; an effect the other way counts as inactive or inconclusive. % is set by controls: 0 for no effect and ±100 for the full control effect; potency is the fitted concentration of half-maximal effect.

SMILES	HEK293 tox	GPT2 inh	hNpr1 antagonist	FLuc inh	3T3 cytotox
Cc1cccc(NC(=O)CN2C(=O)NC(c3ccccc3Cl)C3=C2COC3=O)c1 (stereo unspecified)	?	-8%	-16%	?	?
Cc1ccc(NC(=O)N2CCCC(Cn3cnc4cccnc43)C2)cc1 (stereo unspecified)	-11%	2%	-3%	i	-15%
CO[C@H]1[C@H](NC(=O)c2cc3ccccc3n2C)c2ccccc2C12CCNCC2	35µM*	-2%	3%	i	22µM*
Cc1nn(-c2ccccc2)c2c1C(C(C)C)N(C1CCN(C(=O)c3ccccn3)C1)C2=O (stereo unspecified)	45µM*	/	/	/	-21%
O=C(NCc1cccc(Cl)c1)c1nc2cccnc2n(CCc2ccccc2)c1=O	35µM*	i	/	/	?
COC(=O)[C@@H]1Cc2c([nH]c3ccccc23)[C@@H]2C[C@@H](NCCNC(C)=O)C[C@@H](c3ccc(F)c(F)c3)N12	32µM*	1%	5%	i	32µM*
COc1ccc(S(=O)(=O)Nc2nnc(CC(C)C)s2)cc1	/	i	/	/	/
O=C(Cc1cccc(F)c1)N1CCN(c2cc(C(F)(F)F)ncn2)CC1	?	i	-18%	i	-22%
Cc1ccc(C)c(-n2nc(-c3c(C)nc4scc(CC(=O)NC5CCCCC5)n4c3=O)cc2C)c1	?	-4%	-1%	i	40µM*
CC1=C[C@@H](CN2CCN(c3ccccn3)CC2)[C@H](C(C)C)C[C@H]1Cc1nnc(-c2ccc([N+](=O)[O-])cc2)o1	?	-2%	2%	i	?
CCC(C(=O)NC1CCN(c2cc(-c3ccc(OC)cc3)[nH]n2)CC1)c1ccccc1 (stereo unspecified)	?	-27%	-3%	i	?
O=C(N1CC=C(c2ccc(F)cc2)CC1)C12CNCC1CNC2 (stereo unspecified)	-25%	2%	5%	i	-13%
COCCOC1CCOC2(CCN(C(=O)Cc3ccccc3F)CC2)C1 (stereo unspecified)	-1%	i	7%	i	1%
O=C(Cc1ccc(Cl)cc1)N1CCC(c2n[nH]c(=O)n2-c2ccccc2)CC1	-2%	0%	10%	i	32µM*
COc1cc(-c2onc(C)c2C(=O)NCCCCc2ccccc2)cc(OC)c1OC	89µM*	-1%	-5%	i	?
CC(C)NC(=O)c1cnc2c(c1)N(C(=O)Cc1cccc(C(F)(F)F)c1)CCC2	-16%[172 µM]	-28%[88.5 µM]	2%[70.6 µM]	i	?
CCn1c(-c2ccccc2)nn(CC(=O)N(C)C(C)c2ccon2)c1=O (stereo unspecified)	-6%	1%	-2%	i	-2%
O=C(c1cccs1)N1CCC2(CC1)N=C(c1cccc(Br)c1)NO2	?	i	-2%	i	-24%
CNC(=O)c1cc(C)nc2onc(C3CCN(C(=O)c4ccccc4Cl)C3)c12 (stereo unspecified)	-3%	/	/	/	-12%
Cc1cc(C)cc(-c2ccc(CN3CCCC3C(=O)N3CCCC(C)C3)cc2)c1 (stereo unspecified)	35µM*	i	/	/	?
CC1Oc2ccc(NC(=O)c3ccc(F)cc3)cc2CN(Cc2ccccc2F)C1=O (stereo unspecified)	45µM*	i	-6%	i	?
CCOC1CCOC2(CCN(C(=O)c3cccc(C)c3)CC2)C1 (stereo unspecified)	-3%	1%	/	/	-10%
Cc1ccc(N2CC(c3noc(-c4cccc(Cl)c4)n3)CC2=O)cc1 (stereo unspecified)	-5%	i	-1%	i	i
CCc1c(C(=O)N2CCC(CO)(Cc3ccccc3)CC2)[nH]c2ccccc12	20µM*	-3%	-8%	i	?
COc1ccc(C(=O)NCCn2ccn3nc(-c4cccc(OC)c4)cc3c2=O)cc1	?	5%	-24%	i	?
SMILES	HEK293 tox	GPT2 inh	hNpr1 antagonist	FLuc inh	3T3 cytotox
COc1ccc(CN2C(=O)C(=O)c3cc(S(=O)(=O)N4CCC[C@H]4COc4cccnc4)ccc32)cc1	/	1%	/	/	/
COc1ccccc1-c1[nH]nc2ncc(C(=O)Nc3ccc4[nH]ccc4c3)nc12	?	-2%[88.5 µM]	-4%[70.6 µM]	i	?
CCCNC(=O)c1cccc2c1CCN2C(=O)Nc1ccc(OC)cc1	?	2%	5µM*	0.35µM*	?
COc1ccc(C(=O)N2CCc3ccc(C(=O)NCc4ccc5c(c4)OCO5)cc32)cc1	?	i	-22%	i	?
O=C(c1c(F)cccc1F)N1CCC(n2cc(-c3nc(-c4ccccc4)no3)nn2)CC1	?	-34%	1.1µM*	i	?
COc1ccccc1-c1cccc(CN2CCCC(C(=O)NCc3cccc(C(F)(F)F)c3)C2)c1 (stereo unspecified)	14µM*	i	/	/	16µM*
O=C(NC1CCN(C(=O)N2CC3CC(C2)[C@H]2CCCC(=O)N2C3)CC1)c1cnccn1 (stereo partly specified)	3%	1%	5%	i	4%
COC1CCN(C(=O)c2cnc3c(c2)N(C(=O)Cc2cn(C)c4ccccc24)CCC3)CC1	3%	0%	-2%	i	?
c1coc(-c2nnc([C@H]3CCN(Cc4cccs4)C3)o2)c1	-11%[172 µM]	0%[88.5 µM]	4%[70.6 µM]	71µM*	-11%[174 µM]
COCc1ccc2c(c1)c(OC(C)(C)C(=O)NC1CC1)nn2Cc1ccccc1	?	-16%[88.5 µM]	1%[70.6 µM]	i	?
CC[C@H]1CN(C(=O)N2CCOCC2)CC[C@H]1CC(=O)Nc1nccs1	?	-10%[88.5 µM]	3%[70.6 µM]	i	50µM*
CNC(=O)CCn1ncc2cc(OCc3ccccc3-c3cccc(OC)c3)ccc21	79µM*	0%[88.5 µM]	-12%[70.6 µM]	45µM*	?
CC1(c2ccccc2)N(Cc2ccccc2)C(=O)OC12CCN(C(=O)c1cccc(Cl)c1)CC2 (stereo unspecified)	-29%	-13%	0%	i	?
O=C(NCCC1=CCCCC1)c1cc2n(n1)CC(c1ccc(Cl)cc1)OC2 (stereo unspecified)	45µM*	?	?	i	?
COc1ccccc1C(=O)N1CCC2(CC1)COc1ccccc1CN2	63µM*	i	6%[70.6 µM]	i	?
O=C(CC1CCCCC1)NC(Cc1ccccc1)C(=O)N1CCN(c2ccccn2)CC1 (stereo unspecified)	?	?	-3%	i	?
O=C1NCN(Cc2ccc(Cl)cc2)C12CCN(Cc1cccnc1)CC2	?	5%	18%	i	?
Cc1ccc(-c2cccc(CN3CCCC3C(=O)NC3CC3)c2)cc1Cl (stereo unspecified)	32µM*	/	/	/	35µM*

Source: PubChem BioAssay (National Center for Advancing Translational Sciences (NCATS))
